PubChem BioAssay AID1159580 (chemical genetic matrix, 2015)
Screen size: about 5,500 compounds; about 2,000 (36%) were called active. Another 18% or so got no clear call; they are omitted. Rule as the data show it: active = normalized growth mostly below about 0.91 (no sharp cut-off); inconclusive = no clear call, values can overlap the other calls; inactive = mostly above about 0.92. The list shows a part of the results.

Experiment: chemical genetic growth profiling, strain panel (AID 1159580);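 also: tested at 20 µM; growth read once vehicle control cultures reached saturation at 30 °C; 1 = growth at the plate median or of vehicle wells; lower values mean less growth of the strain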
Settings: S. cerevisiae deletion strains, growth OD
[1] = locus YAL021C, strain ccr4, hits give low values
[2] = locus YAL026C, strain drs2, hits give low values
[3] = locus YAL030W, strain snc1, hits give low values
[4] = locus YBL061C, strain skt5, hits give low values
[5] = locus YBR009C, strain hhf1, hits give low values
[6] = locus YBR023C, strain chs3, hits give low values
[7] = locus YBR171W, strain sec66, hits give low values
[8] = locus YBR231C, strain swc5, hits give low values
[9] = locus YBR279W, strain paf1, hits give low values
[10] = locus YCL011C, strain gbp2, hits give low values
[11] = locus YCL016C, strain dcc1, hits give low values
[12] = locus YCL061C, strain MRC1, hits give low values
[13] = locus YCL069W, strain vba3, hits give low values
[14] = locus YCR088W, strain abp1, hits give low values
[15] = locus YDL005C, strain med2, hits give low values
[16] = locus YDL040C, strain nat1, hits give low values
[17] = locus YDR001C, strain nth1, hits give low values
[18] = locus YDR069C, strain doa4, hits give low values
[19] = locus YDR137W, strain rgp1, hits give low values
[20] = locus YDR159W, strain sac3, hits give low values
[21] = locus YDR297W, strain sur2, hits give low values
[22] = locus YDR334W, strain swr1, hits give low values
[23] = locus YDR335W, strain msn5, hits give low values
[24] = locus YDR392W, strain spt3, hits give low values
[25] = locus YEL003W, strain gim4, hits give low values
[26] = locus YEL037C, strain rad23, hits give low values
[27] = locus YEL061C, strain CIN8 (second series), hits give low values
[28] = locus YER015W, strain faa2, hits give low values
[29] = locus YER016W, strain bim1, hits give low values
[30] = locus YER111C, strain swi4, hits give low values
[31] = locus YER155C, strain BEM2 (second series), hits give low values
[32] = locus YFR010W, strain ubp6, hits give low values
[33] = locus YGL167C, strain pmr1, hits give low values
[34] = locus YGL173C, strain kem1, hits give low values
[35] = locus YGL227W, strain vid30, hits give low values
[36] = locus YGL240W, strain doc1, hits give low values
[37] = locus YGL253W, strain hxk2, hits give low values
[38] = locus YHR013C, strain ard1, hits give low values
[39] = locus YHR027C, strain rpn1, hits give low values
[40] = locus YHR030C, strain SLT2, hits give low values
[41] = locus YHR079C, strain IRE1, hits give low values
[42] = locus YHR142W, strain chs7, hits give low values
[43] = locus YJL092W, strain hpr5, hits give low values
[44] = locus YJL095W, strain BCK1 (second series), hits give low values
[45] = locus YJL095W, strain BCK1, hits give low values
[46] = locus YJL115W, strain asf1, hits give low values
[47] = locus YJL129C, strain trk1, hits give low values
[48] = locus YJL154C, strain vps35, hits give low values
[49] = locus YJL164C, strain tpk1, hits give low values
[50] = locus YJL166W, strain qcr8, hits give low values
[51] = locus YJR066W, strain TOR1, hits give low values
[52] = locus YKL160W, strain elf1, hits give low values
[53] = locus YKR026C, strain gcn3, hits give low values
[54] = locus YKR091W, strain srl3, hits give low values
[55] = locus YLL001W, strain dnm1, hits give low values
[56] = locus YLL026W, hits give low values
[57] = locus YLL041C, strain sdh2, hits give low values
[58] = locus YLR027C, strain aat2, hits give low values
[59] = locus YLR113W, strain HOG1, hits give low values
[60] = locus YLR221C, strain rsa3, hits give low values
[61] = locus YLR258W, strain gsy2, hits give low values
[62] = locus YLR262C, strain YPT6 (second series), hits give low values
[63] = locus YLR320W, strain mms22, hits give low values
[64] = locus YLR342W, strain FKS1, hits give low values
[65] = locus YLR357W, strain rsc2, hits give low values
[66] = locus YLR370C, strain arc18, hits give low values
[67] = locus YLR384C, strain iki3, hits give low values
[68] = locus YML120C, strain ndi1, hits give low values
[69] = locus YMR058W, strain fet3, hits give low values
[70] = locus YMR125W, strain sto1, hits give low values
[71] = locus YMR129W, hits give low values
[72] = locus YMR205C, strain PFK2, hits give low values
[73] = locus YMR231W, strain pep5, hits give low values
[74] = locus YNL071W, strain lat1, hits give low values
[75] = locus YNL183C, strain NPR1, hits give low values
[76] = locus YNL209W, strain ssb2, hits give low values
[77] = locus YNL248C, strain rpa49, hits give low values
[78] = locus YNL322C, strain KRE1 (second series), hits give low values
[79] = locus YNR049C, strain mso1, hits give low values
[80] = locus YOR001W, strain rrp6, hits give low values
[81] = locus YOR070C, strain gyp1, hits give low values
[82] = locus YOR080W, strain dia2, hits give low values
[83] = locus YOR083W, strain WHI5, hits give low values
[84] = locus YOR106W, strain vam3, hits give low values
[85] = locus YOR231W, strain MKK1, hits give low values
[86] = locus YOR265W, strain rbl2, hits give low values
[87] = locus YOR270C, strain vph1, hits give low values
[88] = locus YOR290C, strain snf2, hits give low values
[89] = locus YPL051W, strain arl3, hits give low values
[90] = locus YPL078C, strain atp4, hits give low values
[91] = locus YPL106C, strain sse1, hits give low values
[92] = locus YPL240C, strain hsp82, hits give low values
[93] = locus YPL256C, strain CLN2, hits give low values

Measured: normalized growth

CC(=O)OCC(=O)[C@H]1CCC2C3CC=C4C[C@@H](O)CC[C@]4(C)C3CC[C@@]21C (some centres undefined)
inactive: [1] 1.04 | [2] 0.971 | [3] 0.993 | [4] 0.969 | [6] 0.97 | [7] 1 | [9] 0.998 | [11] 0.983 | [14] 0.965 | [16] 1.01 | [17] 1.01 | [18] 1.02 | [21] 1.02 | [22] 1.01 | [26] 0.999 | [27] 0.945 | [28] 1.01 | [29] 0.967 | [30] 0.986 | [32] 0.976 | [33] 1 | [34] 0.953 | [35] 0.935 | [36] 0.927 | [37] 0.937 | [38] 0.87 | [39] 1.05 | [40] 0.896 | [41] 0.915 | [43] 0.931 | [44] 0.97 | [45] 0.956 | [46] 1.02 | [48] 1.01 | [51] 0.913 | [52] 0.946 | [53] 1.01 | [54] 1.02 | [56] 0.935 | [59] 0.882 | [61] 0.963 | [65] 1.04 | [66] 1 | [67] 1.02 | [69] 0.924 | [71] 0.998 | [73] 1.02 | [75] 0.956 | [77] 0.899 | [78] 1.02 | [79] 0.991 | [80] 1.02 | [81] 1.03 | [82] 1.01 | [84] 0.913 | [85] 0.942 | [86] 0.979 | [89] 1 | [92] 1.03 | [93] 0.906
active: [5] 0.819 | [8] 0.894 | [10] 0.858 | [12] 0.893 | [13] 0.893 | [15] 0.885 | [19] 0.742 | [20] 0.753 | locus YDR195W, strain ref2 1.4 [resistant] | [23] 0.908 | [24] 0.142 | [25] 0.894 | [31] 0.337 | [42] 0.593 | [47] 0.696 | [49] 0.853 | [50] 0.826 | [55] 0.829 | [57] 1.07 [resistant] | [58] 0.921 | [60] 0.816 | [62] 0.583 | [63] 0.435 | [64] 0.762 | [68] 0.805 | [70] 0.829 | [72] 0.833 | [74] 0.175 | [76] 1.08 [resistant] | [83] 0.885 | [87] 0.669 | [88] 0.862 | [90] 0.887 | [91] 1.3 [resistant]

CC(=O)[C@H]1CCC2C3CC=C4C[C@@H](OC(=O)CCC(=O)O)CC[C@]4(C)C3CC[C@@]21C (some centres undefined)
active: [5] 0.899 | [19] 0.556 | [24] 0.466 | [31] 0.842 | [34] 0.898 | [47] 0.804 | [62] 0.57 | [63] 0.796 | [68] 0.9 | [72] 0.822 | [74] 0.845
inactive: [1] 0.975 | [2] 0.913 | [3] 0.969 | [4] 0.964 | [6] 0.96 | [7] 0.898 | [8] 0.975 | [9] 0.961 | [10] 0.957 | [11] 0.965 | [12] 0.962 | [13] 0.983 | [14] 0.966 | [15] 0.941 | [16] 0.973 | [17] 0.971 | [18] 0.966 | [20] 0.943 | locus YDR195W, strain ref2 1.03 | [21] 0.95 | [22] 0.989 | [23] 0.977 | [25] 0.968 | [26] 0.972 | [27] 0.97 | [28] 0.985 | [29] 0.969 | [30] 0.953 | [32] 0.966 | [33] 0.928 | [35] 0.973 | [36] 0.939 | [37] 0.971 | [38] 0.941 | [39] 0.978 | [40] 0.997 | [41] 0.974 | [42] 0.932 | [43] 0.966 | [44] 0.971 | [45] 0.913 | [46] 0.99 | [48] 0.988 | [49] 0.955 | [50] 0.929 | locus YJL187C, strain SWE1, hits give low values 0.968 | [51] 0.942 | [52] 0.951 | [53] 0.962 | [54] 0.968 | [55] 0.948 | [56] 0.974 | [57] 0.985 | [58] 0.978 | [59] 0.855 | [60] 0.967 | [61] 0.956 | [64] 0.955 | [65] 0.989 | [66] 0.942 | [67] 0.97 | [69] 0.963 | [70] 0.938 | [71] 0.968 | [73] 0.975 | [75] 0.927 | [76] 0.969 | [77] 0.988 | [78] 0.969 | [79] 0.973 | [80] 0.952 | [81] 0.959 | [82] 0.95 | [83] 0.974 | [84] 0.953 | [85] 0.961 | [86] 0.981 | [87] 0.91 | [88] 0.908 | [89] 0.973 | [90] 0.956 | [91] 1 | [92] 0.971 | [93] 0.991
